Compound activity: PubChem BioAssay, several laboratories
An excerpt weighted towards active compounds, which were near 1.6% of everything screened.
MEX-5 binding: C. elegans MEX-5 TCR-2 RNA binding activity | activity score (negative = inhibition of binding), % at 10 µM | MEX-5/FITC-TCR2 RNA binding, fluorescence polarization; stronger effect = lower value | AID 1832 | 300,000 compounds, 0.38% hits;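 active = inhibition past about -25% in most replicates, and total fluorescence under double the plate's negative control median, limit read from the data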;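 also: 0% = DMSO and -100% = 5 µM competing unlabeled TCR2 RNA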
Target sequence (Q9XUB2 whole entry, looked up): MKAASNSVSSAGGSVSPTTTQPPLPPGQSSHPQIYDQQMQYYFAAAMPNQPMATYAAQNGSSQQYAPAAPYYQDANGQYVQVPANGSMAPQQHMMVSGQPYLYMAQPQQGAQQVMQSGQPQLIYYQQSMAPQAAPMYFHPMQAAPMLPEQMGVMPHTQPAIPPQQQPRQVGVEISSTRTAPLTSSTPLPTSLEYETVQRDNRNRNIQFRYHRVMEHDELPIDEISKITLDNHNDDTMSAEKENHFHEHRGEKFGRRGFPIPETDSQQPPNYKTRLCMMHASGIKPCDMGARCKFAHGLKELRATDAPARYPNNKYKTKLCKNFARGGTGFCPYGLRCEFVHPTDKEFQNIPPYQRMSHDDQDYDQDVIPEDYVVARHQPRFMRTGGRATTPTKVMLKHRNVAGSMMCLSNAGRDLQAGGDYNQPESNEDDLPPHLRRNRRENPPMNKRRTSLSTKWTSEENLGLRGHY
LYPLA2 counter: LYPLA2 (human) inhibition in PME1 counter-screen; O95372; recombinant LYPLA2, FP-Rh probe fluorescence polarization; inhibition, % at 5.9 µM; 320,000 compounds, 0.38% hits; AID 2177;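 active = inhibition above the screen-wide mean plus 3 SD, limit set per campaign, cut at about 26% in these data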;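 also: 0% = LYPLA2 with DMSO and 100% = wells lacking LYPLA2 enzyme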
Target sequence (O95372 whole entry, looked up): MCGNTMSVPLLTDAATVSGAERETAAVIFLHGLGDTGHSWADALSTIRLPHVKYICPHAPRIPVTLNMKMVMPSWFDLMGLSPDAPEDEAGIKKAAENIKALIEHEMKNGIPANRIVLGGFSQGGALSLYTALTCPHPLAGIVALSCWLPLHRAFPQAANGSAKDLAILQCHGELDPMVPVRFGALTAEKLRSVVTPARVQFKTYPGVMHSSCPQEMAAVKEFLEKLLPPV
LYPLA1 inh: counter-screen for PME1 inhibitors: inhibitors of human LYPLA1; AID 2174; recombinant LYPLA1, FP-Rh probe fluorescence polarization; 320,000 compounds, 0.16% hits; O75608; inhibition, % at 5.9 µM;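 active = inhibition above the mean of all tested compounds plus 3 SD, set per campaign, cut at about 14% in these data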;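 also: inhibitors block serine hydrolase probe labeling of LYPLA1 so polarization falls; 0% = enzyme with DMSO and 100% = wells lacking LYPLA1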
Fam108B inh: Fam108B inhibition, counter-screen for RBBP9 inhibitors; 300,000 compounds, 0.33% hits; recombinant Fam108B, FP-Rh probe fluorescence polarization; inhibition, % at 9.51 µM;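 active = inhibition above the screen mean inhibition plus 3 SD, computed separately per campaign, cut at about 18% in these data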;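 also: inhibitors lower polarization as less probe binds the enzyme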
PREPL inh: inhibits the human prolyl oligopeptidase-like enzyme; recombinant PREPL, fluorescence polarization activity-based probe; inhibition, % at 5.96 µM; 320,000 compounds, 0.68% hits; in the data active = inhibition above about 43%;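 also: 0% = enzyme with DMSO and 100% = wells lacking enzyme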
PME-1 inh: blocks human protein phosphatase methylesterase 1. recombinant PME-1, FP-Rh probe fluorescence polarization. inhibition, % at 5.9 µM. 320,000 compounds, 0.53% hits. AID 2130;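 active = inhibition above the campaign mean of all compounds plus 3 SD, cut at about 26% in these data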;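 also: competitive labeling of PME-1 active site by serine hydrolase directed probe; 0% = PME-1 with DMSO and 100% = wells lacking PME-1 enzyme; inhibitors block probe labeling so polarization falls and inhibition rises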
Fam108b inh conf: confirmation of mouse Fam108b serine hydrolase inhibitors; recombinant Fam108b, FP-Rh probe fluorescence polarization; AID 1978; inhibition, % at 9.51 µM; 930 compounds, 44% hits; shares compounds with Fam108B inh;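 active = inhibition above a limit from the primary screen, the mean over all compounds plus 3 SD, cut at about 19% in these data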;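 also: 0% = median of active Fam108b wells and 100% = catalytically dead S170A mutant; inhibitors free the probe so polarization falls as inhibition rises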
Fam108b ABPP HTS: inhibits mouse Fam108b in gel-based ABPP; shares compounds with Fam108B inh; recombinant Fam108b, fluorophosphonate probe; inhibition, % at 20 µM; 260 compounds, 44% hits; AID 588649; in the data active = inhibition above about 40%
* marks the source's active call; other numbers are inactive results; ? = inconclusive; . = not tested or not shown.

SMILES | MEX-5 binding | LYPLA2 counter | LYPLA1 inh | Fam108B inh | PREPL inh | PME-1 inh | Fam108b inh conf | others
O=C(NC1CCCCC1)c1sc(=S)n2c1[nH]c(=O)c1ccccc12 | -0.2 | 5.1 | 2.2 | 35.4* | 30.1 | 20.4 | 32.2* | Fam108b ABPP HTS=85.0*
O=C(c1cc([N+](=O)[O-])ccc1N1CCCC1)N1CCCCC1 | 2.3 | -3.1 | -0.3 | -3.4 | 0.6 | -7.1 | .
COc1ccc(CN2C(=O)c3c(c(C)n(C)c3C)C2C(=O)NC2CCC(C)CC2)cc1 (stereo not drawn) | 0.0 | -5.0 | -1.0 | 23.9* | 8.8 | -5.1 | -2.2
Cc1cccnc1Nc1nc(-c2ccccn2)cs1 | 8.6 | 10.1 | 3.5 | 3.4 | 23.1 | 12.0 | .
COc1ccc(OC)c(CCNC(=O)c2ccc3c(=O)[nH]c4c(C(=O)NC(C)C)sc(=S)n4c3c2)c1 | 2.0 | 9.0 | -1.2 | 15.1 | 26.9 | 24.3 | .
CNC(=O)CN(C1CCCCC1)S(=O)(=O)c1ccc(F)cc1 | 1.5 | -0.6 | 1.2 | 5.0 | -0.5 | -0.9 | .
CCOc1cc(/C=N/Nc2cc(C)nc(-n3nc(C)cc3C)n2)ccc1O | 1.2 | -1.2 | -1.7 | -0.3 | -1.1 | 14.9 | .
O=c1cc(O)c2c(=O)[nH]c(=O)n(-c3ccccc3)c2[nH]1 | -2.7 | -0.2 | 0.7 | 1.4 | 4.1 | -6.1 | .
O=C(O)c1c2c(nc3ccccc13)/C(=C/c1ccc(OC(F)F)cc1)CCC2 | -1.6 | 2.4 | -4.8 | -1.6 | 6.0 | -4.9 | .
CC(C)CSC1=NSC2=NC(=O)/C(=C\c3coc4ccccc4c3=O)C(=N)N12 | ? | 0.1 | 6.3 | 37.1* | 9.6 | 21.6 | 40.5* | Fam108b ABPP HTS=15.0
Cc1nn(-c2ccccc2)c(N2CCCC2)c1/C=N/NC(=O)c1cc2ccccc2cc1O | . | 0.7 | -9.6 | 27.2* | 9.1 | 38.0* | 9.0
COc1ccc(CCNS(=O)(=O)c2ccc3c(c2)NC(=O)CS3)cc1OC | -0.2 | 9.4 | 0.8 | -2.5 | 0.9 | -2.6 | .
O=[N+]([O-])c1cccc(-c2nc(-c3cccs3)c(-c3cccs3)[nH]2)c1 | 2.5 | 7.6 | -4.0 | 26.3* | 16.7 | 32.0* | 7.2
Cc1nc(-n2nnc(CO)c2CO)nc2c1CCC2 | -0.4 | -1.1 | -1.6 | 4.4 | -8.3 | -4.3 | .
CC1=C(C(=O)Nc2ccccc2)C(c2ccc(Cl)cc2)n2c(s/c(=C/c3cccc(OCC(=O)O)c3)c2=O)=N1 (stereo not drawn) | 3.0 | -8.3 | -4.9 | -5.9 | -28.3 | -7.0 | .
Cc1cccc(/N=C/c2nc(-c3ccccc3Br)oc2O)n1 | -3.5 | 19.6 | 3.0 | 27.1* | 7.0 | 4.5 | 36.9*
Fc1ccc2nc(Nc3nc4cc5c(cc4s3)OCCO5)sc2c1 | -2.2 | 8.5 | -0.9 | 21.3* | 27.8 | 72.3* | 12.0
CCOC(=O)CN1C(=O)S/C(=C/c2cccc([N+](=O)[O-])c2O)C1=O | -1.1 | 1.3 | -2.0 | 8.4 | 8.0 | 9.4 | .
COc1cccc(C=NNc2nc(Nc3ccc([N+](=O)[O-])cc3)nc(N3CCCC3)n2)c1O | . | . | . | . | . | . | . | Fam108b ABPP HTS=90.0*
O=C1[C@@H]2Cc3c([nH]c4ccccc34)C(c3ccccc3)N2C(=O)CN1C1CC1 (stereo partly drawn) | 2.4 | 1.2 | -4.0 | 19.5* | 23.1 | 27.0* | 5.6
Fc1ccccc1NC(=S)NCc1ccc2c(c1)OCO2 | 0.2 | 2.4 | -2.0 | -1.1 | -5.0 | 0.8 | .
CC(C)(C)OC(=O)N1CCC(c2cc(=O)n3[nH]c(-c4ccc(Cl)cc4)cc3n2)CC1 | -0.5 | -0.2 | 1.0 | -1.0 | 0.5 | -8.0 | .
Cc1ccc(C(=O)O)cc1N1C(=O)c2cccc3c([N+](=O)[O-])ccc(c23)C1=O | -24.2 | 6.9 | 1.5 | 27.0* | 10.9 | 31.7* | 22.9*
O=S(=O)(c1c(F)cccc1F)N1CCN(C(=S)NCc2ccc3c(c2)OCO3)CC1 | 0.0 | 3.2 | 2.2 | 24.9* | 23.2 | 8.2 | 16.8
CN1C(=O)/C(=C/c2ccc(-c3ccccc3[N+](=O)[O-])o2)SC1=Nc1ccc(Cl)c(C(=O)O)c1 | ? | 2.9 | -0.3 | 30.3* | 16.4 | 12.1 | 11.2
SMILES | MEX-5 binding | LYPLA2 counter | LYPLA1 inh | Fam108B inh | PREPL inh | PME-1 inh | Fam108b inh conf | others
Cc1nn(-c2ccccc2)c(N2CCCC2)c1/C=N/NC(=O)c1cccc(S(=O)(=O)Nc2ccc(Cl)cc2)c1 | -2.6 | -18.3 | -14.4 | 21.9* | 14.2 | 15.0 | -6.2
COc1ccccc1Nc1nc(-c2cccc(N3C(=O)c4ccccc4C3=O)c2)cs1 | 2.2 | 0.6 | -4.8 | 1.5 | -2.6 | 0.3 | .
CC1CCCCN1S(=O)(=O)c1ccc(NC(=O)c2cccc(-n3cnnn3)c2)cc1 (stereo not drawn) | 0.6 | -15.2 | -16.7 | -14.2 | -1.7 | -14.8 | .
CCOC(=O)C1=C(CSc2nc3c(cc2C#N)CN(C)CC3)OC(N)=C(C#N)C1c1ccc(Cl)cc1 (stereo not drawn) | 0.7 | -2.4 | -3.0 | 6.6 | 34.9 | 3.6 | .
O=C(NC(NC1CCS(=O)(=O)C1)C(Cl)(Cl)Cl)c1cccc(Cl)c1 (stereo not drawn) | 0.9 | -1.5 | -1.6 | 2.1 | -1.0 | 0.5 | .
COC(=O)c1ccc(Sc2ccc(C)cc2)c(N)c1 | -3.1 | 2.3 | 0.4 | 3.7 | 13.8 | 2.0 | .
O=[N+]([O-])c1cc(/C=N/NC(=S)Nc2ccccc2Cl)ccc1Cl | . | -9.0 | -8.8 | 0.1 | 2.0 | -3.0 | .
CCc1cc(C)cc(OCCNC(=O)c2cncc(Br)c2)c1 | -0.8 | -1.4 | -2.8 | -2.4 | -13.8 | 1.4 | .
Cc1cccc2c(N=O)c(O)[nH]c12 | -3.9 | 12.1 | 7.2 | 27.5* | 41.4 | 53.1* | 24.1*
Cc1cc2c(N=O)c(NO)ccc2[nH]1 | -8.0 | 9.3 | 4.6 | 32.7* | 32.0 | 48.8* | 9.5
COc1cccc(N=Nc2ccc3ccccc3c2O)c1 | -0.4 | -4.4 | -4.6 | 19.3* | 9.2 | 6.8 | 5.0
O=C(Nc1ccc(Cl)cc1)c1cc2c(cc1O)[nH]c1ccccc12 | -1.7 | -2.8 | -10.6 | 24.6* | 10.2 | -48.4 | -98.2
CCOc1ccc(CCNC(=O)Cc2ccc(NC3=NC4CS(=O)(=O)CC4S3)cc2)cc1OCC (stereo not drawn) | -2.1 | -5.5 | 1.9 | -1.1 | -1.4 | -2.1 | .
Brc1csc(C=NNc2nc3ccccc3s2)c1 | . | . | . | . | . | . | . | Fam108b ABPP HTS=70.0*
CCOc1c(OC(C)=O)ccc(/C=C2\N=C(SCC)SC2=O)c1[N+](=O)[O-] | -0.4 | -0.8 | -1.4 | 2.4 | 5.3 | 4.3 | .
CCC(C)CCN1C(N(C)C)=NC[C@@H]1Cc1ccccc1 (stereo partly drawn) | . | -2.4 | 1.2 | 0.3 | -2.1 | -1.1 | .
CC(Sc1nnc(NCc2ccccc2)s1)C(=O)Nc1ccc2c(c1)C(=O)c1ccccc1C2=O (stereo not drawn) | -4.9 | 0.1 | -16.1 | 37.7* | 42.2 | 22.2 | 19.1*
COc1ccc2nc(-c3ccco3)c(-c3ccco3)nc2c1 | -10.1 | 4.2 | -3.0 | 21.4* | 26.1 | -1.2 | 53.7* | Fam108b ABPP HTS=35.0
COC(=O)c1nn(-c2ccc(OC)cc2)c(=O)cc1NN | 2.3 | 1.1 | 0.1 | 2.0 | 0.0 | 5.8 | .
